Source: PubChem BioAssay (several laboratories)
MCL1-BIM inh – MCL1-BIM-BH3 interaction inhibition (human). GST-MCL1 / FITC-Bim-BH3 fluorescence polarization. inhibition, % at 10.9 µM. 320,000 compounds, 0.68% hits;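 active = inhibition above the mean inhibition of all tested compounds plus 3 SD, set per campaign, cut at about 40% in these data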;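 note: 0% = DMSO wells and 100% = unlabeled Bim-BH3 peptide control; higher means more loss of mP so more displacement of Bim peptide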
EBV gp42 block – EBV gp42 inhibition; 220,000 compounds, 0.42% hits; Fluorescence polarization binding assay, mP read-out; Q1HVG2; inhibition, % (tested at 21.74 µM); in the data active = inhibition above about 50%
Bcl-xL primary – blocks human Bcl-xL binding to Bim BH3 peptide; inhibition, % at 10.9 µM; AID 2129; 320,000 compounds, 0.7% hits; Q07817; GST-Bcl-xL / FITC-Bim BH3 peptide fluorescence polarization;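 active = inhibition above the mean of all tested compounds plus 3 SD, cutoff set per campaign, cut at about 30% in these data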;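 note: 0% = DMSO wells and 100% = unlabeled Bim-BH3 peptide competitor; inhibitors lower millipolarization by displacing the labeled peptide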
eLon inh – inhibitors of E. coli Lon protease. inhibition, % at 7.94 µM. P0A9M0. purified E. coli Lon protease, fluorescence polarization. 360,000 compounds, 0.42% hits; in the data active = inhibition above about 13%, passing the limit was not always enough;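 note: 0% = enzyme with probe and DMSO and 100% = no enzyme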
MEX-5 binding – C. elegans MEX-5 TCR-2 RNA binding activity | Q9XUB2 | 300,000 compounds, 0.38% hits | MEX-5/FITC-TCR2 RNA binding, fluorescence polarization; stronger effect = lower value | activity score (negative = inhibition of binding), % at 10 µM | AID 1832;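 active = inhibition past about -25% in most replicates, and total fluorescence under double the plate's negative control median, limit read from the data; inconclusive = replicates evenly split on the limit, or fluorescence at least double controls; inactive = too little inhibition in most replicates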;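 note: 0% = DMSO and -100% = 5 µM competing unlabeled TCR2 RNA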
Target sequence (Q9XUB2 whole entry, looked up): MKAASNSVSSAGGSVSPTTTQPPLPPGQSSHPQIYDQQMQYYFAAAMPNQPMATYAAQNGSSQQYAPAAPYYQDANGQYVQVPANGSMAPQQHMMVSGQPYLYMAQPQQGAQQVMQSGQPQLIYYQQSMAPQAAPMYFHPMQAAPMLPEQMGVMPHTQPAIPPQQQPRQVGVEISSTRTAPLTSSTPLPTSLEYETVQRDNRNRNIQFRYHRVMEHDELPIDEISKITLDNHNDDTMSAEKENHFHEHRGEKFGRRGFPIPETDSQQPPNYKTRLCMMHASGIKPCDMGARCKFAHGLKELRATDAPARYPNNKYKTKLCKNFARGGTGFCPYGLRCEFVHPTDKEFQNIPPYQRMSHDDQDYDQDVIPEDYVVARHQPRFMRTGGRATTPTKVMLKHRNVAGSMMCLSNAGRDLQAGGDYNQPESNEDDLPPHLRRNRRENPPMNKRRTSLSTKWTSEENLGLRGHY
GLD-1 TGE inh – GLD-1-TGE RNA interaction inhibition (C. elegans); Q17339; purified GLD-1 + fluorescein TGE RNA, fluorescence polarization; inhibition, % at 5.96 µM; 320,000 compounds, 0.44% hits; AID 2280;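 active = percent inhibition above a per-plate cutoff, the plate mean of test compounds plus 3 SD, cut at about 30% in these data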;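 note: 0% = DMSO wells with GLD-1 and probe and 100% = wells lacking GLD-1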
The depositor's hits bear a star; ? = inconclusive; . = not tested or not shown. The list is not random: actives were taken first. Their share in the collection is about 1.5%.

SMILES	MCL1-BIM inh	EBV gp42 block	Bcl-xL primary	eLon inh	MEX-5 binding	GLD-1 TGE inh
CCOc1ccc(CCN2C(=S)N([C@@H](CC(C)C)CN3CCC[C@@H]3CN3C(=S)NC[C@@H]3Cc3ccccc3)C[C@@H]2Cc2ccc(O)cc2)cc1	.	.	.	7.8	.	.
CCOc1ccc(/C(O)=C2/C(=O)C(=O)N(CCCN3CCOCC3)C2c2ccc(C)cc2)cc1C (configuration not stated)	.	.	.	-11.9	2.5	.
Cc1ncc(CO)c(/C=N/NC(=O)c2cc(Br)ccc2O)c1O	19.7	-16.0	4.6	-4.3	-82.0*	0.1
Cc1ccc(S(=O)(=O)NCc2ccc3[nH]c(C)cc3c2)cc1	0.5	8.4	-2.1	4.7	-0.8	-0.5
CCOC(=O)C1(Cc2cccc(Cl)c2)CCCN(C(=O)c2cc(C)on2)C1 (configuration not stated)	.	.	.	3.6	0.0	.
O=C(c1cc(-c2ccc(Cl)c(Cl)c2)on1)N1CCCCCC1	-1.8	.	2.8	-4.3	-1.5	1.8
Cc1nnc(NC(=O)CSc2nnc(Cc3cccn3C)n2-c2cccc(C)c2C)s1	-1.9	-15.8	104.5*	.	0.0	-4.1
CN1c2ccccc2N(C)C1(C)c1cccc2ccccc12	27.3	-77.3	42.7*	-5.3	-4.3	27.2
O=C(CNC(=O)c1ccccc1F)c1ccccc1	5.0	.	4.6	0.4	-1.8	9.1
O=C(O)C1Nc2c(C(F)(F)F)ccc(Cl)c2C2C=CCC12 (configuration not stated)	47.6*	.	38.5*	-0.2	-15.7	14.6
CCC(C)Sc1ccc([C@H]2N[C@@](Cc3ccccc3)(C(=O)OC)[C@H]3C(=O)N(CC)C(=O)[C@@H]23)cc1 (some centres not stated)	8.4	.	6.6	1.8	-0.7	2.2
NC(=Nc1ccc(N)cc1)C(N)=Nc1ccc(N)cc1	10.6	3.2	7.0	5.0	-29.7*	5.4
COc1ccc(NC(=O)C2CCCN(C(=O)c3ccc(Cl)cc3)C2)cc1S(=O)(=O)N(C)C (configuration not stated)	-9.9	.	-5.1	4.9	.	6.4
CCCCN1C(=O)/C(=C2/Sc3ccccc3N2C)S/C1=N\c1ncn[nH]1	-39.2	-116.2	-32.7	-70.1	-69.2*	-41.5
Cc1cccc(N2CCN(C(=O)Cc3cn(C)c4ccccc34)CC2)c1C	44.4*	37.6	47.7*	0.0	0.0	17.9
NS(=O)(=O)c1ccc(N/N=C/c2ccc(O)cc2O)c([N+](=O)[O-])c1	1.4	7.1	8.8	-0.4	-3.6	3.8
O=S(=O)(c1cccs1)N1CN(Cc2ccc(Cl)cc2)c2nc3ccccc3nc21	1.3	-4.5	5.1	-2.5	.	-0.8
CC(C)c1cc(=O)oc2c3c4c(cc12)CCCN4CCC3	17.9	51.2*	26.2	-9.8	-7.3	44.2*
O=C(N/N=C/c1cc(Br)cc(Br)c1O)c1ccncc1	45.1*	20.5	33.1*	.	-4.5	31.0*
c1ccc2c(c1)nc(NCC1CCCO1)c1nnnn12 (configuration not stated)	26.7	27.1	40.4*	-36.7	4.0	11.5
COc1ccc(CNC(=O)C2CCN(S(=O)(=O)c3ccc(N4CCCC4=O)cc3)CC2)cc1	.	.	.	2.6	.	.
CN(C)c1cccc2c1c(NS(=O)(=O)c1cn(C)cn1)nn2C	9.1	.	15.6	-2.8	-29.9*	5.8
Oc1ccc(-c2csc(Nc3ccccn3)n2)cc1O	21.8	.	27.4	1.1	-32.0*	5.2
Fc1ccc(C(c2nnnn2CCc2ccccc2)N2CCCc3ccccc32)cc1 (configuration not stated)	3.7	-5.5	4.4	2.4	-1.1	0.5
C=C(C)CN(CC)c1nc(N)c2c(N)nc3c(c2c1C#N)CC(=O)N3C12CC3CC(CC(C3)C1)C2	39.5	-5.4	14.4	20.9	-0.5	21.2
SMILES	MCL1-BIM inh	EBV gp42 block	Bcl-xL primary	eLon inh	MEX-5 binding	GLD-1 TGE inh
COc1ccc(NC(=O)C2Cc3c(-c4ccc5c(c4)OCO5)ccnc3O2)cc1OC (configuration not stated)	.	.	.	-1.9	.	.
O=C(NNC(=O)c1ccc(Br)o1)c1ccc(NS(=O)(=O)c2cccs2)cc1	.	.	.	-9.4	.	.
CCNC(=O)C1(C)CCCN(Cc2csc(-c3ccccc3)n2)C1 (configuration not stated)	.	.	.	-8.9	.	.
CCOCCCNC1=C(Cl)C(=O)c2ccccc2C1=O	33.4	-30.2	34.0*	-7.2	-3.6	-1.2
CC1(c2ccc3noc(-c4ccccc4)c3c2)OCCO1	-2.8	-18.8	2.8	-1.9	-0.6	-5.1
Nc1nnc(CC(=O)N/N=C/c2cccc([N+](=O)[O-])c2)s1	3.4	-11.8	7.6	-0.4	1.6	-0.1
Cc1ccc(O)c(-c2cc(C(=O)Nc3ccc(S(=O)(=O)Nc4nccc(C)n4)cc3)[nH]n2)c1	4.9	-2.7	9.2	-5.9	-29.1*	4.7
COc1cc(C2Nc3cccc4cccc(c34)N2)ccc1OC(C)=O	44.6*	-8.7	39.1*	-5.7	-1.0	10.1
Cn1c(N)c(C(=O)COC(=O)c2cc(-c3ccco3)nc3ccccc23)c(=O)n(Cc2ccccc2)c1=O	42.6*	-17.7	19.2	.	-5.3	-3.8
COc1cc(OC)nc(/N=C/NO)n1	5.1	-4.5	5.5	-0.5	0.1	-0.1
O=C1CCCc2ccccc2N1Cc1ccccc1Cl	0.6	-13.1	1.7	-5.3	2.5	7.9
CSCC(=O)N1CCCC(N2CCN(c3ccc(F)cc3)CC2)C1 (configuration not stated)	8.1	.	4.9	-6.1	0.5	4.8
CC[n+]1c(/C=C/c2ccc(N(C)C)cc2)ccc2ccccc21	-13.3	-56.4	-6.6	-34.1	-27.3*	-2.9
CC(CN1CCC(n2nccc2NC(=O)c2ccccc2Cl)CC1)c1ccccc1 (configuration not stated)	33.2	.	33.4*	12.2	-18.0	6.3
CCOC(=O)N1CCC(Nc2nc3ccccc3nc2NS(=O)(=O)c2ccc(Cl)cc2)CC1	11.7	53.5*	11.5	8.7	0.7	5.0
c1ccc(CCn2nnnc2CN2CCCc3ccccc32)cc1	41.5*	11.4	41.5*	12.7	-6.3	5.1
O=C(COc1ccccc1)NCC(=O)N1CCCCCC1	-4.3	.	-0.8	3.7	.	4.3
CCOc1ccc(CCNC(=O)COC(=O)C2=NNC(=O)CC2)cc1OCC	-1.2	.	-6.9	3.0	-1.1	-0.1
O=C(COC(=O)c1cc(-c2ccco2)nc2ccccc12)NCc1ccccc1	18.7	-6.3	20.9	-4.6	-0.6	10.6
O=C(O)c1cc(-c2ccc(/C=N/Nc3ccc([N+](=O)[O-])cn3)o2)ccc1Cl	.	-11.5	.	-7.8	-71.6*	.
CC(C)N1CCc2c(sc(N)c2C#N)C1	43.2*	-19.6	46.8*	-63.8	?	-74.7
CC1=NOC(=O)/C1=C\c1ccc(-c2cc(Cl)ccc2Cl)o1	6.0	95.3*	3.2	-2.6	-1.9	1.4
